HPGD inh – blocks human HPGD enzyme activity. P15428. purified HPGD, NADH fluorescence kinetic, PGE2 substrate. Potency, µM, for the others: top-dose activity change, negative = inhibition, actives largely listed as inhibitors. 4.3% of 150,000 active. AID 894; active = well fitted inhibition curve with a large enough effect, not every such curve was filed as active; inconclusive = small, poorly fitted or top-dose-only effect, or another doubt; inactive = no such curve, though single readings can be large or run the other way; also: potency is read from the fitted curve at half-maximal effect
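NADH formation kinetics: reaction with 30 uM PGE2 and 1 mM NAD+ (final), 20 nM enzyme, Tris-HCl pH 8 with Tween 20, after 15 min compound preincubation at room temperature. Fluorescence change, last versus first of five reads.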
IMPase inh – membrane-permeable compound that blocks inositol monophosphatase. P97697. AID 901. 120,000 tested, under 10 active. CHO-M1 cells, IP1 accumulation, HTRF TR-FRET ratio. inhibition (IP1 accumulation), % at 46.1 µM; active = well fitted curve in the direction sought with a large enough effect in the signal ratio, not every such curve was filed as active; inconclusive = small, poorly fitted or top-dose-only effect, or a change in a side signal; inactive = no such curve, though single readings can be large or run the other way; the % refers to the signal ratio;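 also: cells stimulated with carbachol in lithium chloride buffer; plate controls were DMSO basal wells for no effect and reference inhibitor wells for full effect; higher means more IMPase inhibition seen as more IP1 and lower FRET ratio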
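Carbachol-driven Gq signalling in CHO-M1 cells (2000/well) generates IP1. Compounds that block IMPase raise IP1 and so reduce the FRET signal from Eu-anti-IP1 and d2-IP1 after a 10 min room-temperature lysis.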
PNC assembly inh – perinucleolar compartment assembly inhibition. PC3M PTB-GFP, PNC prevalence imaging, 16 h; stronger effect = lower value. activity change (PNC), negative = inhibition, % at 10 µM. 3.1% of 140,000 active. AID 2417;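 active = readout at or below -70, meaning at least 70% loss of cells showing the perinucleolar compartment, a nuclear body marking cancer cells; inconclusive = readout between -30 and a set limit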;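 also: plate controls were DMSO wells for no effect and camptothecin positive control wells for full effect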
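PC3M cells stably expressing PTB-GFP, 750–1000 cells/well, treated 16 h at 37 °C with compound (23 nl of library stock), in duplicate. After paraformaldehyde fixation and Hoechst stain, imaged at 20x; PNC prevalence scored by image analysis.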
12-hLO inh – 12-hLO (ALOX12) enzyme inhibition; P18054; purified 12-hLO, xylenol orange hydroperoxide absorbance; Potency, µM (highest dose often 57.1 µM), for inactives: at the highest dose activity change, negative = inhibition, most hits filed as inhibitors; 0.12% of 150,000 active; AID 1452; also: potency is read from the fitted curve at half-maximal effect; nearly all actives have a fitted effect of over 55% in size
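Xylenol orange chromogenic assay: hydroperoxide from 12hLO oxidises Fe(II), giving red-shifted Fe(III)-XO absorbance. Conditions: 150 nM enzyme, 40 uM arachidonic acid, 25 mM Hepes pH 7.0, 0.01% Triton X-100, 30 min, room temperature.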
IMPase Li inh – cell-permeable IMPase inhibitors with lithium potentiation. CHO-M1 cells, IP1 TR-FRET (IP-One), carbachol + lithium. Potency, µM (series often up to 59.4 µM), for the others: at the top dose activity, negative = IMPase inhibition, most hits filed as inhibitors. 0.35% of 210,000 active. AID 1457;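 also: IP1 builds up when IMPase is blocked and the TR-FRET signal falls; potency is read from the fitted curve at half-maximal effect; plate controls were basal vehicle for no effect and high inhibitor control for full effect; nearly all actives have a fitted effect of over 50% in size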
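Test compounds were applied to CHO-M1 cells previously cultured for 16–30 h at 2000 per well. A small lithium amount accompanied them; after 30 min at 37C, IP1 was quantified by TR-FRET.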
ALOX15B inhib – blocks human 15-lipoxygenase 2 activity. purified 15hLO-2, xylenol orange hydroperoxide absorbance. 0.56% of 110,000 active. Potency, µM (series often up to 57.1 µM), without a hit: top-dose activity change, negative = inhibition, most hits filed as inhibitors; also: potency is read from the fitted curve at half-maximal effect; nearly all actives have a fitted effect of over 60% in size
Target sequence (O15296 whole entry, looked up): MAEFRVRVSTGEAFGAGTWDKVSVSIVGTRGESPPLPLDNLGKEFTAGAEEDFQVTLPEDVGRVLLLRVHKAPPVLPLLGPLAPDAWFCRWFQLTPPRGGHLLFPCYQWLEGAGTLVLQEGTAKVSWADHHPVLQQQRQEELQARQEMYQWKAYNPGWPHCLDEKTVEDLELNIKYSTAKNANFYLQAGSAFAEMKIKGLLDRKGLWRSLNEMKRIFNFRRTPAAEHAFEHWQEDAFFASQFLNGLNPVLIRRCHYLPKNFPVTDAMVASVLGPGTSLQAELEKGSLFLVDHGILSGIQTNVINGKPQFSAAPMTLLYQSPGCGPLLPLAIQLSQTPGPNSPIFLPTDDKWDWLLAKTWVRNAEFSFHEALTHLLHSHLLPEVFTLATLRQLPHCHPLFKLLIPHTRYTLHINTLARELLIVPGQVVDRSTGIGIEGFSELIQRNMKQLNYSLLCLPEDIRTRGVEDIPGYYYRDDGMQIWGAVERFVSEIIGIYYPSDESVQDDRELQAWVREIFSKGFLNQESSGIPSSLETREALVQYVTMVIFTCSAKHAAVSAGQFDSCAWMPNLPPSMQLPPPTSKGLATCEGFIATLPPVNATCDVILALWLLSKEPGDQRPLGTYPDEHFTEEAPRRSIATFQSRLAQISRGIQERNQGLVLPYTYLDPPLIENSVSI
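Enzyme 50 nM, AA 45 uM, 25 mM Hepes pH 7.5 + 0.01% Triton X-100; cpd preinc 15 min RT, rxn 90 min RT; stop/detect with 200 uM XO + 300 uM Fe(II) in 50 mM H2SO4, 30 min; A573/A405.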
* = called active by the depositor; ? = inconclusive; nt = no result given; [ ] = remark or other dose. Hits are enriched below; roughly 5.3% of the tested compounds scored in any of these assays. Unless noted, calls follow the shape of the dose curve; as a rule, active = well fitted curve in the direction sought with a large enough effect; inconclusive = small, poorly fitted or top-dose-only effect, or another doubt; inactive = no such curve, though single readings can be large; an effect the other way counts as inactive or inconclusive. Unless noted, % is scaled to controls: 0 for no effect and ±100 for the full control effect.

SMILES	HPGD inh	IMPase inh	PNC assembly inh	12-hLO inh	IMPase Li inh	ALOX15B inhib
CCN(CC)C(=O)c1sc(NC(=O)c2cccnc2)c(C(=O)OC)c1C	20µM*	nt	1.3	7.3%	-0.2%	nt
COCCn1c(=NC(=O)c2nc3ccccc3s2)sc2cc(S(C)(=O)=O)ccc21	?	12.1	0.0	-0.8%	22.4µM*	nt
O=C(NC(=S)NC(=O)c1ccccc1F)c1ccccc1F	12.6µM*	-0.4	8.5	-13.6%	13.1%	nt
CC(C)(N)CO[C@H]1C[C@H]2CC[C@@]1(C)C2(C)C	-7.4%	nt	nt	-0.7%[11.4 µM]	-1.9%	-5.2%[11.4 µM]
COc1ccc(OCC(=O)Nc2ccc(C)cc2)cc1	15.8µM*	-3.7	?	-0.6%	22.6%[38.3 µM]	9.0%
CC(C)NC(=O)c1cc(-c2ccco2)nn1-c1ccc(Cl)cc1	?	-9.4	59.2	-9.2%	-5.7%[38.3 µM]	?
CC(C)CCNC(=O)c1ccc2c(SCC(=O)O)c3c(nc2c1)CCCC3	28.2µM*	nt	3.3	-0.2%	-5.6%	nt
Cc1ccc(/C=c2/sc3nnc(-c4ccccc4Cl)n3c2=O)o1	-22.0%	2.3	?	-29.3%	6.0%[38.3 µM]	-18.1%
Oc1ccc2ccccc2c1CN(Cc1c(O)ccc2ccccc12)C1CCCCC1	-3.3%	nt	nt	-4.4%[11.4 µM]	7.0%	-23.9%[11.4 µM]
CCc1ccc(N2CC(C(=O)OCC(=O)NC3CCS(=O)(=O)C3)CC2=O)cc1 (stereo not drawn)	-20.1%	-3.4	-100.0*	1.9%	10.9%	nt
CC1CC(=O)C2=C(C1)Nc1ccccc1SC2c1ccc(F)cc1 (stereo not drawn)	-6.9%	nt	-85.3*	-5.4%	7.0%	nt
COC(=O)C(Cc1c[nH]c2ccccc12)NC(=O)COc1ccc(Cl)cc1Cl (stereo not drawn)	nt	-3.2	nt	nt	nt	nt
COc1ccc(NC(=O)c2cccc(C(=O)Nc3ccc(OC)cc3)n2)cc1	nt	nt	nt	nt	-7.5%	nt
CCOC(=O)C1=C(O)c2ccccc2C(=O)/C1=C\c1ccc(C)cc1	14.1µM*	nt	?	-12.2%	4.1%	nt
C=CCSc1nnc(-c2cnn(-c3ccccc3)c2-n2cccc2)n1C	?	-0.3	-22.7	2.0%	53.3%[38.3 µM]	4.3%
CC(=O)Nc1ccc(OCC(O)Cn2c3ccccc3c3ccccc32)c(C)c1 (stereo not drawn)	25.1µM*	-3.9	37.8	-0.9%	10.2%[38.3 µM]	-8.7%
COCC(C)NC(=O)c1cc(-c2cccc(OC)c2)on1 (stereo not drawn)	-12.9%	1.3	-10.3	-2.5%	3.2%[38.3 µM]	-1.6%
Cc1ccc(S(=O)(=O)Oc2ccc(/C=N/NC(=O)c3nn(C)cc3Cl)cc2)cc1	-27.5%	2.8	-100.0*	0.4%	6.9%	nt
Fc1ccc(COc2ccccc2CNCc2ccncc2)cc1	-3.4%	nt	?	2.8%	2.6%	nt

Assay outcomes as filed in PubChem.
